Mtb hypoxia rep – PubChem AID 1159583 | M. tuberculosis hypoxia-regulated fluorescent reporter, fluorescence | fluorescence inhibition, % (test concentration not listed) | 300,000 tested, 0.1% active; in the data active = fluorescence inhibition mostly above about 23%, no sharp cut-off; inactive = mostly below about 17%
PrP 5UTR inh – inhibition of PrP 5' UTR reporter expression; AID 488862, 2010; cell-based PrP 5' UTR mRNA reporter, plate reader; 340,000 tested, 0.35% active; inhibition, % (concentration not given with the values); in the data active = inhibition above about 52%; note: 0 = median of the neutral control wells
TcdB inh – TcdB glycohydrolase inhibitors, primary screen, biochemical, single point, plate reader | inhibition, % at 9.99 µM | Toxin B (Clostridioides difficile), P18177 | 350,000 tested, 0.24% active | TcdB glycohydrolase enzymatic assay; in the data active = inhibition above about 10%
BioA inh – M. tuberculosis BioA enzyme inhibitors, primary screen, biochemical, plate reader, single point, HTS. inhibition, % at 9.99 µM. purified M. tuberculosis BioA enzyme. 360,000 tested, 0.096% active. 7,8-diaminopelargonic acid synthase BioA (Mycobacterium tuberculosis); in the data active = inhibition above about 40%
FadD28 FP inh – inhibitors of FadD28 bisubstrate probe binding, primary screen, biochemical, fluorescence polarization, single point; inhibition, % at 12.5 µM; 360,000 tested, 0.22% active; AID 588549, 2011; in the data active = inhibition above about 8.5%, passing the limit was not always enough
PriA SSB inh – inhibitors of Klebsiella pneumoniae PriA binding to SSB C-terminal tail, primary screen, biochemical, AlphaScreen; inhibition, % at 33 µM; AID 1272365, 2023; AlphaScreen SSBct-PriA binding, biotinylated peptide; 430,000 tested, 0.6% active; in the data active = inhibition mostly above about 37%, no sharp cut-off; inactive = mostly below about 20%;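 note: plate controls were negative control peptide for no effect and reference peptide for full effect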
An asterisk follows results filed as active; · = not tested or not shown; ! = not confirmed by another sample. Compounds with a hit are over-represented: about 1% of the library has one in this group of screens.

SMILES	Mtb hypoxia rep	PrP 5UTR inh	TcdB inh	BioA inh	FadD28 FP inh	PriA SSB inh
Cc1ccc(C)c(N2CCN(c3nc4ccccc4c(=O)n3Cc3ccccc3)CC2)c1	1	-16	0	-1	-3	104*
CCN(CC)c1ccc(/C=c2\sc3nnc(-c4ccccc4Cl)n3c2=O)cc1	·	10	·	-6	19*	·
CC(=O)Nc1ccc(OC(=O)N(C)C)cc1	-4	-26	·	·	0	4
CCN1CCN(Cc2ccc(NC(=O)c3cc(NC(=O)c4cc5cccc(OC)c5o4)cc(OC)c3)cc2C(F)(F)F)CC1	2	-14	1	-3	-2	73*
O=S(=O)(c1ccc(F)cc1)N1CCN(Cc2nnc(-c3ccccc3)o2)CC1	5	-12	1	0	-1	-9
COc1ccccc1C(C)Nc1ccc(S(=O)(=O)N2CCOCC2)cc1[N+](=O)[O-] (stereo unspecified)	·	·	·	·	·	70*
CCc1ccc(CN2CCC(C(=O)Nc3cccc(-c4nnc(C)s4)c3)CC2)o1	3	2	·	0	-3	57*
CCCN(CC(=O)Nc1ccccc1C)C(=O)c1ccc2ccccc2n1	-20	-6	0	·	-1	-14
CCN(CC)S(=O)(=O)c1cc(C(=O)Nc2cc(C)on2)ccc1Cl	0	6	1	0	0	-7
COc1cc2c(c(OC)c1OC)-c1ccc(O)cc1[C@@H](NC(C)=O)CC2	·	68*	0	-1	-1	-3
Cc1ccc(C(N)=NOC(=O)c2ccc(C)cc2Cl)cc1	·	·	·	·	·	-16
CCCCCCCCn1c(NS(=O)(=O)c2ccccc2)c(S(=O)(=O)c2ccccc2)c2nc3ccccc3nc21	·	·	·	·	·	60*
CCC(CO)Nc1ncnc2c1cnn2-c1ccc(OC)cc1 (stereo unspecified)	10	-32	0	23	-2	115*
Cc1ccc2ccc[n+](Cc3ccccc3)c2c1	8	-33	11*	-1	-4	-23
CCOC(CNC(=O)c1ccc(N2CCc3ccccc32)c([N+](=O)[O-])c1)OCC	8	-9	·	·	2	63*
O=C(c1ccc([N+](=O)[O-])o1)N1CCN(Cc2nc(-c3ccc(F)cc3)cs2)CC1	·	·	·	·	·	11*
NNC(=O)CC1NCCN(Cc2ccccc2)C1=O (stereo unspecified)	6	·	0	2	-1	-11
Cc1ccc(CNC(=O)c2ccc3c(=O)[nH]c4c(C(=O)NCC5CCCO5)sc(=S)n4c3c2)cc1 (stereo unspecified)	-8	-5	2	2	60*	-7
c1ccc(CNc2nc(-c3ccccn3)nc3ccccc23)cc1	4	-10	1	1	-1	64*
COc1ccc(OCC(=O)N/N=C(\C)CC(=O)Nc2ccc(OC)cc2[N+](=O)[O-])cc1	·	-15	0	·	-2	·
O=C(Cc1ccccc1)Nc1ccc(S(=O)(=O)N2CCCC2)cc1	3	-12	1	0	-3	2
CN(C)[C@@H]1C(=O)C(C(N)=O)=C(O)[C@@]2(O)C(=O)C3=C(O)c4c(O)cccc4[C@@](C)(O)C3[C@H](O)C12 (stereo partly specified)	·	-53	-5	0	31*!	3
COCCNC(=O)C1(C)CCCN(C(=O)c2ccccc2OC(F)(F)F)C1 (stereo unspecified)	·	·	1	-1	-2	·
COc1ccc2oc(C(=O)OCC(=O)N3C(C)CCCC3C)c(C)c2c1 (stereo unspecified)	5	-14	0	-1	-2	4
CC1C(=O)C(C)C(c2ccc([N+](=O)[O-])cc2)NC1c1ccc([N+](=O)[O-])cc1 (stereo unspecified)	8	-18	18*	·	-1	4
SMILES	Mtb hypoxia rep	PrP 5UTR inh	TcdB inh	BioA inh	FadD28 FP inh	PriA SSB inh
C[C@@H]1CN([C@H](C)CO)C(=O)c2cc(NC(=O)C3CC3)ccc2O[C@@H]1CN(C)C(=O)NC1CCCCC1	·	·	0	-6	·	·
O=C(Cl)c1cc(Cl)ccn1	·	·	·	·	·	83*
CN(C)CCN(C(=O)c1ccc2c(c1)OCCO2)c1nc2cc3c(cc2s1)OCO3	-6	-10	1	-1	-1	14
O=[N+]([O-])c1cc(CN2CCCC2)ccc1Sc1ccc(Cl)cc1	·	-14	0	·	-1	43*
COc1ccccc1NC(=O)N(C)C[C@H]1Oc2cc(Br)ccc2S(=O)(=O)N([C@H](C)CO)C[C@H]1C	·	·	2	-3	-1	·
CCCCCCCCCCCCCCCC[N+](C)(C)CCl	·	15	1	·	20*	-20
C=CCO/N=C/C1C(=O)CC(C)(C)CC1=O	·	-9	0	·	0	·
O=C(CN1C(=O)CCC1=O)NNc1ccc2ccccc2c1	-8	-3	82*	0	-5	-4
O=C(COc1ccccc1Cl)Nc1nnc(S(=O)(=O)N2CCCC2)s1	6	-13	-10	-1	-2	85*
C/[N+]([O-])=C/c1ccnc2c1ccc1cccnc12	·	·	·	·	·	148*
Cc1noc(C(=O)NCc2ccccc2)c1Cl	10	-1	2	-2	-1	104*

Screening results (PubChem BioAssay)
